MEKK2mut PB1 HTS – signal of MEK5 binding to mutant human MEKK2 PB1 domain; bead flow cytometry, Alexa488-MEK5 binding to MEKK2 mutant; percent response, % at 10 µM; 290,000 tested, 0.35% active; AID 1530; in the data active = percent response above about 24%, passing the limit was not always enough
MEKK2wt PB1 HTS – raises or lowers MEK5 binding to wildtype human MEKK2 PB1 domain; Q9Y2U5; bead flow cytometry, Alexa488-MEK5 binding to MEKK2 WT; actives lie on both sides; binding response (% of control), % at 10 µM; 290,000 tested, 1.1% active; in the data active = binding response below about 67% or above about 130%
MEKK3 PB1 HTS – raises or lowers MEK5 binding to the human MEKK3 PB1 domain; Q99759; bead-based flow cytometry, Alexa488-MEK5 binding to MEKK3; actives lie on both sides; 0 = blocked by unlabeled MEK5, 100 = vehicle; binding response (% of control), % at 10 µM; 290,000 tested, 1.4% active; AID 1529;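 active = binding response more than 3 SD above or below the average of its plate-row segment, actives on both sides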;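 note: Alexa488 bead fluorescence after subtracting the streptavidin-only scavenger bead signal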
Target sequence (Q99759 whole entry, looked up, the tested form may be a part): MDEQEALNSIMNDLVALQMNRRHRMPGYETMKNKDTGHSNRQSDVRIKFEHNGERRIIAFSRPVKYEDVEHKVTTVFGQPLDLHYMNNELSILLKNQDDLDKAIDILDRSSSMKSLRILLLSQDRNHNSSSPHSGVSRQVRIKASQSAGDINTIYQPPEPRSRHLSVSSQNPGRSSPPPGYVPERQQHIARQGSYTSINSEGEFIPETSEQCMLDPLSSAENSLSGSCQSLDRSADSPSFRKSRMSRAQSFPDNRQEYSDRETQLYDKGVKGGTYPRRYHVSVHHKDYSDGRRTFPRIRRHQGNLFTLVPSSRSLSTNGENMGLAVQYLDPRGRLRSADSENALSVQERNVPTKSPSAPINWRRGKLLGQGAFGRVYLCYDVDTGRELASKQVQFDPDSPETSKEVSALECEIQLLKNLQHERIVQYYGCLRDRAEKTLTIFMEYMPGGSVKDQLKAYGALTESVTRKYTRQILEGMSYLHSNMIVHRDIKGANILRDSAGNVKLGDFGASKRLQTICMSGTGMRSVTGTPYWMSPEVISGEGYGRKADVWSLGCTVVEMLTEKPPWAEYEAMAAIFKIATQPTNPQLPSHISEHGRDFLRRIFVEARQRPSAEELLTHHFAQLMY
GRK2 inh – inhibitors of human GRK2 displacing RNA aptamer. AID 488847. inhibition of aptamer binding, % at 10 µM. bead flow cytometry, FAM-aptamer displacement from GRK2. 330,000 tested, 0.59% active;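 active = inhibition of aptamer binding above 40%, roughly 3 SD of noise, on plates passing a quality check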;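 note: median bead fluorescence of bound FAM aptamer so fluorescent compounds give negative values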
GRK2 inh confirm – human GRK2 inhibition confirmation, cherry pick 1. shares compounds with GRK2 inh. aptamer displacement, % at 10 µM. 2,000 tested, 4% active. bead-bound GRK2, FAM-aptamer displacement, flow cytometry;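 active = aptamer displacement above 40%, near three times the noise of non-fluorescent compounds, on plates passing quality checks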;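 note: negative values mostly reflect intrinsic compound fluorescence rather than true enhancement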
Aptamer quench 1 – quenches fluorescent RNA aptamer, GRK2 hit artifact; Fluorescent RNA aptamer beads, quenching, flow cytometry; stronger effect = higher value; fluorescence change (kMESF span), kMESF (concentration not given with the values); 110 tested, under 10 active; shares compounds with GRK2 inh;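 active = compounds whose bead fluorescence drops by more than 37 kMESF across the dose range, marking them as dye quenchers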
Aptamer quench SP – aptamer fluorescence quenching in GRK2 counter-screen; fluorescence response (% of DMSO), % at 10 µM; AID 504580; 2,000 tested, under 10 active; shares compounds with GRK2 inh; Carboxyfluorescein RNA aptamer on beads, flow cytometry quenching; stronger effect = lower value;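 active = compounds that quench the bead-bound fluorescent RNA probe, cutting fluorescence to under half of the solvent control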;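 note: counterscreen run without GRK2 so only probe quenching by compound is measured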
GRK2 confirm 2 – confirmation of human GRK2 inhibitors binding RNA aptamer site; shares compounds with GRK2 inh; bead-bound GRK2, FAM-aptamer displacement, flow cytometry; inhibition of aptamer binding, % at 10 µM; 360 tested, under 10 active; AID 504782;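 active = inhibition of aptamer binding above 40%, about triple the noise seen with nonglowing compounds, on plates passing quality control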;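 note: negative values mostly come from compounds that fluoresce themselves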
FAM quench CP2 – counter-screen for GRK2 binding hits: quenchers of fluorescent RNA aptamer; fluorescence response vs DMSO, % at 10 µM; carboxyfluorescein RNA aptamer beads, flow cytometry quenching; stronger effect = lower value; 360 tested, under 10 active; shares compounds with GRK2 inh; AID 588494;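 active = response vs DMSO under 50%, meaning signal dropped by over half, treated as fluorescence quencher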;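 note: labelled aptamer on streptavidin beads without GRK2 as a quench counter-screen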
Numbers stand for hits; i = inactive; nt = not tested or not shown. An excerpt weighted towards active compounds, which were near 2.5% of everything screened.

SMILES | MEKK2mut PB1 HTS | MEKK2wt PB1 HTS | MEKK3 PB1 HTS | GRK2 inh | GRK2 inh confirm | Aptamer quench SP | others
COc1ccc(NC(C)=O)cc1S(=O)(=O)N(C)Cc1c(C)nn(-c2ccccc2)c1C | nt | nt | nt | i | nt | nt
CNC(=O)c1ccc(Nc2nnc(C)c3ccccc23)cc1 | i | i | i | i | nt | nt
COc1ccc(/C=N/NC(=O)CCn2nc(C)cc2C)cc1O | i | i | i | i | nt | nt
COc1ccccc1-c1nnc(SCC(=O)NC2CCCCC2)n1C | i | i | i | i | nt | nt
CN(C)N1C(N)=C(C#N)C(c2ccccc2F)C2=C1CC(C)(C)CC2=O (stereo not given) | i | i | i | i | nt | nt
CCn1c(=O)c(C(=O)NNC(=O)c2cccc(Cl)c2)c(O)c2ccccc21 | i | i | i | 54 | i | i
CC(C)(C)Cc1nnc(NS(=O)(=O)c2ccc([N+](=O)[O-])cc2)s1 | i | i | i | 57.0 | i | i
O=C(COc1ccc(/C=N/NC(=O)c2ccncc2)cc1)Nc1ccccc1 | i | i | i | 95 | i | i
CC1CCc2c(sc(NC(=O)c3ccc(-c4ccccc4[N+](=O)[O-])o3)c2C#N)C1 (stereo not given) | i | i | i | 73 | i | i
CC(=O)N1CCc2cc(S(=O)(=O)NC(CC(C)C)C(=O)N3CCCC3)ccc21 (stereo not given) | i | i | i | i | nt | nt
CC(C)CNC(=S)N1CCN(c2nc3ccccc3s2)CC1 | i | i | i | 42 | i | i
Cc1nnc(SCc2ccc(CC(=O)O)cc2)o1 | i | i | i | 54 | i | i
Cc1cc(C)c(NC(=O)c2cccs2)c(C)c1NC(=O)c1cccs1 | i | i | i | i | nt | nt
COc1ccc(CN(C)C(C)C(=O)Nc2ccc(S(=O)(=O)N3CCCCC3)cc2)cc1F (stereo not given) | nt | nt | nt | 72 | i | i
COc1ccc(/C=N/NC(=O)CN(C)C(=O)OCc2ccccc2)cc1OC | i | i | i | i | nt | nt
CCN(CC)CCNC(=O)CCc1nnc2ccc(N3CCC(C)CC3)nn12 | i | i | i | i | nt | nt
CCCN1CCN(C(=O)c2noc3c2COc2ccc(C)cc2-3)CC1 | i | i | i | 59.0 | i | i
CCc1ccc(-c2csc3ncn(CC(=O)NCc4ccco4)c(=O)c23)cc1 | i | i | i | i | nt | nt
COc1cc(C(=O)Nc2ccc(S(=O)(=O)N3CCc4ccccc43)cc2)cc(OC)c1OC | i | i | i | i | nt | nt
COc1ccccc1N1CCN(/N=C/c2ccc(Cl)c([N+](=O)[O-])c2)CC1 | i | i | i | 100 | i | i
CCOc1ccccc1C(=O)NCC(=O)NNC(=O)CN(C)S(=O)(=O)c1ccc(Cl)cc1 | nt | nt | nt | i | nt | nt
Cc1cccc(NC(=S)N2CCN(S(C)(=O)=O)CC2)c1 | i | i | i | i | nt | nt

From PubChem BioAssay
